This is one part of a sample in which hits are shown more often than they occur.
Sm TGR block: inhibitors of Schistosoma mansoni thioredoxin glutathione reductase; Q962Y6; purified TGR, DTNB reduction, TNB absorbance 405 nm; Potency, µM (top dose mostly 114 µM), without a hit: at the highest dose activity change, negative = inhibition, usual class: inhibitors; hit rate 3% among 360,000; AID 485364; note: potency is the fitted concentration of half-maximal effect; % is set by controls: 0 for no effect and ±100 for the full control effect; nearly all actives have a fitted effect of over 60% in size
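First, TGR (20 nM dispensed) and NADPH were mixed with compound. Second, a 15 min room-temperature incubation followed. Third, further NADPH and then DTNB were added to start the reaction. Finally, TNB absorbance was monitored kinetically.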
CHX counter: counter-screen hit for Shiga toxin inhibitors, cycloheximide; cell reporter, cycloheximide protein synthesis inhibition counterscreen; max response, %; hit rate 12% among 300,000; in the data active = max response mostly above about 13%, no sharp cut-off; inactive = mostly below about 14%; note: read at 38.3 µM for the half of the compounds with a filed dose; 0% is about no effect
FBPA Giardia inh: inhibitors of Giardia lamblia fructose-1,6-bisphosphate aldolase | purified Giardia FBPA | hit rate 0.71% among 290,000 | Potency, µM (doses to about 59.6 µM), for inactives: top-dose activity, negative = inhibition, most hits filed as inhibitors; note: potency is the fitted concentration of half-maximal effect; % is set by controls: 0 for no effect and ±100 for the full control effect; nearly all actives have a fitted effect of over 55% in size
Target sequence (A8B2U2 whole entry, looked up): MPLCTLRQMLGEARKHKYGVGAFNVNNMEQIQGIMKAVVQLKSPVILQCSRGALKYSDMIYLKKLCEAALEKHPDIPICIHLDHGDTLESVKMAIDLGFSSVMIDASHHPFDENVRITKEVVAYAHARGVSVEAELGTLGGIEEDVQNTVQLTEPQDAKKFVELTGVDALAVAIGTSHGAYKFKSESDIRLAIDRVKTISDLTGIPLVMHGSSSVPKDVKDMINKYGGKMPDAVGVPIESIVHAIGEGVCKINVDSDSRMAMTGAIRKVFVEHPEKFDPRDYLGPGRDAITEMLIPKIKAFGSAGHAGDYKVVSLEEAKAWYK
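40 nM FBPA preincubated 10 min at RT with compound (up to 57.5 uM final), then substrate plus GAPDH/TPI/NAD/arsenate coupling and diaphorase/resazurin added. Fluorescence read after 20 min at RT, 525/598 nm.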
TbPYK inhibitor: T. brucei pyruvate kinase inhibition; Q57TT1; TbPYK enzyme, Kinase-Glo Plus ATP luminescence, 45 min; Potency, µM (series often up to 76.8 µM), for inactives: top-dose activity, negative = inhibition, hits mostly inhibitors; hit rate 0.12% among 410,000; AID 624173; note: potency is the fitted concentration of half-maximal effect; % is set by controls: 0 for no effect and ±100 for the full control effect; nearly all actives have a fitted effect of over 50% in size
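Enzyme and substrate buffer are dispensed first and compound is pin-transferred. ADP at 130 uM final then starts the reaction, which runs 45 min at room temperature. Detection reagent is added for 10 min before luminescence is imaged.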
LmPK inhibitor: blocks Leishmania mexicana pyruvate kinase activity; Q27686; purified LmPK, Kinase-Glo ATP luminescence, 1 h; Potency, µM (series often up to 57.5 µM), without a hit: at the highest dose activity change, negative = inhibition, hits mostly inhibitors; hit rate 0.37% among 290,000; AID 1721; note: potency is the fitted concentration of half-maximal effect; % is set by controls: 0 for no effect and ±100 for the full control effect
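In 50 mM imidazole pH 7.2 with 7 mM MgCl2, LmPK (0.1 nM) turned over PEP (0.5 mM) and ADP (0.1 mM) for 1 h at room temperature. Luciferase read-out of ATP.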
Shiga inhibitor: blocks Shiga toxin action in Vero cells; Vero cells, Shiga toxin protein synthesis inhibition reporter; inhibition, % at 38.7 µM; hit rate 9.2% among 290,000; AID 2315; in the data active = inhibition mostly above about 28%, no sharp cut-off; inactive = mostly below about 43%; note: 0% is about no effect
* = called active by the depositor; [ ] = dose if it differs, or a comment. Unless noted, calls come from the whole dose curve; as a rule, active = well fitted curve in the direction sought with a large enough effect; inconclusive = small, poorly fitted or top-dose-only effect, or another doubt; inactive = no such curve, though single readings can be large; an effect the other way counts as inactive or inconclusive.

`CCNc1nc(N)nc(Oc2ccc(OCC(=O)OC)nn2)n1` gave Sm TGR block 12% and TbPYK inhibitor 3%.
For COCCn1c(C)cc(C(=O)CSc2ccc3ccccc3n2)c1C the results were Sm TGR block -6%, CHX counter 39*, FBPA Giardia inh 0%, TbPYK inhibitor -9%, LmPK inhibitor 2% and Shiga inhibitor 50*.
COC(=O)Cc1c(O)ccn(CCc2c[nH]c3ccccc23)c1=O was read as Sm TGR block 6%, CHX counter -5, FBPA Giardia inh 4%, TbPYK inhibitor -2%, LmPK inhibitor -1% and Shiga inhibitor -1.
`O=C(C1CCCCC1)N(Cc1cccnc1)c1nc2c(F)cc(F)cc2s1` gave Sm TGR block 8% and TbPYK inhibitor -2%[15.4 µM].
`N/C(=N\OC(=O)/C=C/c1ccccc1)c1ccncc1` gave Sm TGR block -2%, CHX counter 21*, FBPA Giardia inh 1%, TbPYK inhibitor -3%, LmPK inhibitor -1% and Shiga inhibitor 71*.
Cc1ccsc1/C=N/NC(=O)c1ccc([N+](=O)[O-])cc1 was read as Sm TGR block -5%, CHX counter 24*, FBPA Giardia inh 1%, TbPYK inhibitor 1%, LmPK inhibitor 3% and Shiga inhibitor -3.
Screening CC(C)c1ccc(NC(=S)N2CCN(Cc3ccccc3)CC2)cc1 returned Sm TGR block 5%, CHX counter 12*, FBPA Giardia inh 12%, TbPYK inhibitor 1%, LmPK inhibitor 3% and Shiga inhibitor 36.
For CCOc1ccc2oc(C(=O)OCC(=O)N3C(C)CCCC3C)c(C)c2c1 (stereo unspecified) the results were Sm TGR block 0% and TbPYK inhibitor 0%.
For CCOC(=O)c1cnn(-c2ccccc2)c1-n1cccc1C(=O)C(=O)Nc1ccc(F)cc1 the results were Sm TGR block 11%, CHX counter 1, FBPA Giardia inh -3%, TbPYK inhibitor 2%, LmPK inhibitor 2% and Shiga inhibitor 19.
For CCOC(=O)C(=O)N(C)c1c(CC)nc2c(OCc3ccccc3)cccn12 the results were TbPYK inhibitor 1%.
COc1ccc(-c2c(C)c3ccc(OCC(C)=O)cc3oc2=O)cc1 was read as Sm TGR block 4%, CHX counter 49*, FBPA Giardia inh -7%, LmPK inhibitor -3% and Shiga inhibitor 110*.
O=c1c2c(nc3n1CCCCC3)sc1c(O)c(Br)ccc12 was read as Sm TGR block -2%, CHX counter 16*, FBPA Giardia inh -19%, TbPYK inhibitor inconclusive, LmPK inhibitor inconclusive and Shiga inhibitor 40.
`CCOc1ccccc1/C=C/c1nc2ccccc2[nH]c1=O` gave Sm TGR block -8%, CHX counter 13*, FBPA Giardia inh -19%, TbPYK inhibitor -13%, LmPK inhibitor -1% and Shiga inhibitor 17.
Cn1c(SCc2ccc(Br)cc2)nc2c([nH]c3ccccc32)c1=O was read as Sm TGR block 3% and TbPYK inhibitor 4%.
For Cc1cccc(NC(=S)c2nc3ccccc3s2)c1 the results were Sm TGR block 7%, CHX counter 28*, FBPA Giardia inh -1%, TbPYK inhibitor -12%, LmPK inhibitor -22% and Shiga inhibitor 86*.
For COc1ccc(S(=O)(=O)N2CCN(c3ccccc3)CC2)cc1-c1noc(C)n1 the results were Sm TGR block -17%, CHX counter 6, TbPYK inhibitor -2% and Shiga inhibitor -9.
Screening CC(C)(C)c1ccc(C(=O)OCCN2CCCCC2)cc1 returned Sm TGR block -4%, CHX counter 22*, FBPA Giardia inh -7%, TbPYK inhibitor -1%, LmPK inhibitor 1% and Shiga inhibitor 55*.
Screening Cc1ccc(N2C(=O)CC(Cc3cc(C)cc(C)c3)C2=O)cc1 (stereo unspecified) returned CHX counter -2, FBPA Giardia inh 1%, TbPYK inhibitor 0%, LmPK inhibitor 1% and Shiga inhibitor -7.
`COc1ccc(-c2cc(C(=O)NCC(C)C)no2)cc1` gave Sm TGR block 0%, CHX counter 38*, FBPA Giardia inh 7%, TbPYK inhibitor 3%, LmPK inhibitor 3% and Shiga inhibitor 71*.
`CCN(CC)S(=O)(=O)c1ccc(-c2nnc(SCC(=O)Nc3nc(C)cs3)o2)cc1` gave Sm TGR block -10%[11.4 µM], CHX counter -2, FBPA Giardia inh -1%, TbPYK inhibitor 3%, LmPK inhibitor 5% and Shiga inhibitor -26.
`O=C(/C=C/c1ccccc1)NCCOc1ccccc1` gave Sm TGR block -5%, CHX counter 39*, FBPA Giardia inh 0%, TbPYK inhibitor -10%, LmPK inhibitor 0% and Shiga inhibitor 77*.
For Cc1ccc(S(=O)(=O)Nc2ccc(N=Nc3ccc(O)cc3)cc2)cc1 the results were Sm TGR block -13%, CHX counter 8, FBPA Giardia inh 8%, TbPYK inhibitor -10%, LmPK inhibitor 4% and Shiga inhibitor 21.
Screening CC(=O)c1cccc(NS(=O)(=O)c2ccc(N/C=C\C(=O)c3ccc(C)cc3)cc2)c1 returned Sm TGR block 3%, CHX counter 13, FBPA Giardia inh 5%, TbPYK inhibitor -4%, LmPK inhibitor 4% and Shiga inhibitor 15.
Screening O=c1ccn(C2OC(COP(=O)(O)OP(=O)(O)OP(=O)(O)O)C(O)C2O)c(=O)[nH]1 (stereo unspecified) returned FBPA Giardia inh -12%.
Screening Cc1ccc(S(=O)(=O)Nc2cccc(-c3ccc(N4CCCCCC4)nn3)c2)cc1 returned Sm TGR block 0%, CHX counter 39*, FBPA Giardia inh 4%, TbPYK inhibitor 2%, LmPK inhibitor 10% and Shiga inhibitor 89*.
For c1ccc(-c2noc(COc3ccc4c(c3)OCO4)n2)cc1 the results were Sm TGR block -17%, CHX counter 26*, FBPA Giardia inh 0%, TbPYK inhibitor -11%, LmPK inhibitor 4% and Shiga inhibitor 55*.
`COc1ccc(C(=O)c2no[n+]([O-])c2C(=O)c2ccc(OC)cc2)cc1` gave Sm TGR block 0.35µM*, CHX counter 14, FBPA Giardia inh inconclusive, TbPYK inhibitor -11%, LmPK inhibitor 8% and Shiga inhibitor -13.
For O=C(CCC1CCCCC1)NC1CCCCC1 the results were TbPYK inhibitor 0%.

Assay outcomes: PubChem, National Center for Advancing Translational Sciences (NCATS)
